# From PubChem BioAssay (NCATS)
# Records with an inconclusive call do not appear. The source made the active and inactive calls. Unless noted, the call rests on the fitted dose curve; in most records, active means well fitted curve in the direction sought with a large enough effect; inconclusive means small, poorly fitted or top-dose-only effect, or another doubt; inactive means no such curve, though single readings can be large; an effect the other way counts as inactive or inconclusive.
# Experiments:
# [1] = qHTS to identify inhibitors of the type 1 interferon - major histocompatibility complex class I in skeletal muscle: primary screen against the NCATS Mechanism Interrogation Plate v5.0 (MIPE) Libary (AID 1347411);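 further: plate controls were vehicle for no effect and reference inhibitor for full effect; nearly all actives have a fitted effect of over 65% in size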
# How it was run: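 Immortalized human myoblasts (C25cl48) with HiBit knocked into endogenous HLA-B*08:01 were stimulated with 4 ng/ml IFN-beta and given compounds in 11-point 1:3 titration from 46 uM. After 24 h at 37 C, lytic HiBiT luminescence was read.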
# [2] = target: Glutathione peroxidase 1 (Homo sapiens) (UniProt P07203); assay: Primary qHTS Assay for Inhibitors of Recombinant Selenoprotein Glutathione Peroxidase 1 (GPX1) (AID 1845191); further: nearly all actives have a fitted effect of over 65% in size
# Chain of Glutathione peroxidase 1 (Homo sapiens) (P07203 whole entry, looked up): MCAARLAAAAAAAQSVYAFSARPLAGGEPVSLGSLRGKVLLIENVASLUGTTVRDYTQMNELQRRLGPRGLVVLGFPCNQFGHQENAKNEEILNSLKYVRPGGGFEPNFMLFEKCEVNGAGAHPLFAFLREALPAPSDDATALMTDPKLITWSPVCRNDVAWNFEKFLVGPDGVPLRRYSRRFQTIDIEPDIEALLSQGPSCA
# How it was run: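 GR-coupled assay: compounds preincubated 30 min at room temperature with GPX1, then reaction started with CHP; final 10 nM GPX1, 1 mM GSH, 0.5 mM CHP, 0.5 mM NADPH, 100 nM GR, 0.01% BSA, pH 7.5 Tris buffer. NADPH fluorescence (340/450 nm) read at 0 and 15 min.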
# [3] = target: Phospholipid hydroperoxide glutathione peroxidase GPX4 (Homo sapiens) (UniProt P36969); assay: Primary qHTS Assay for Inhibitors of Recombinant Selenoprotein Glutathione Peroxidase 4 (GPX4) (AID 1845192); conditions: outcome: dose series up to 50 µM unless noted; further: nearly all actives have a fitted effect of over 65% in size; further: potency means the concentration at half of the fitted maximal effect; on activity change, negative = inhibition: on the % scale 0 is the no-effect control and ±100 the full control effect
# Chain of Phospholipid hydroperoxide glutathione peroxidase GPX4 (Homo sapiens) (P36969 whole entry, looked up): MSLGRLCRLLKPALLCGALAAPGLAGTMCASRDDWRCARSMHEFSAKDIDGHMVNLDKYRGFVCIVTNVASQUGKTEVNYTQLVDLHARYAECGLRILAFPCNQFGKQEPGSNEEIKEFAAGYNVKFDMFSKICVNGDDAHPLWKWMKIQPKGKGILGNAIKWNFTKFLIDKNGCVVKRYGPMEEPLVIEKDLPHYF
# How it was run: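 GR-coupled assay: recombinant GPX4 preincubated 30 min with compound at room temperature; final 200 nM GPX4, 1 mM GSH, 0.5 mM cumene hydroperoxide, 0.5 mM NADPH, 100 nM GR, 0.01% BSA, pH 7.5 Tris. NADPH fluorescence (340/450 nm) read at 0 and 15 min.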
# [4] = qHTS drug screen for cell cycle checkpoint inhibitors in PARPi-resistant BRCA-mutant ovarian cancer cell lines. (AID 1963452; calls by dose curve; further: potency means the concentration at half of the fitted maximal effect); conditions: PEO1/OlaR viability, CellTiter-Glo luminescence, 96 h; for Z-AUC: stronger effect = lower value
# How it was run: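 PEO1, PEO4 and PEO1/OlaR ovarian cancer cells, 600 per well, exposed 96 h at 37C to a dilution series. Viability read by CellTiter-Glo luminescence, normalized to DMSO and empty wells; activity summarized as Z-AUC.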
# [5] = Primary qHTS for inhibitors of nuclear receptor binding SET domain protein 2 (NSD2) in an isogenic RCH-ACV NSD2 p.E1099K mutant (9B) (AID 1645876); further: nearly all actives have a fitted effect of over 70% in size; further: potency means the concentration at half of the fitted maximal effect
# [6] = Primary qHTS for inhibitors of nuclear receptor binding SET domain protein 2 (NSD2) in an RCH-ACV wild type WT cells (2C) (AID 1645877); further: nearly all actives have a fitted effect of over 70% in size; further: potency means the concentration at half of the fitted maximal effect
# [7] = qHTS assay to identify inhibitors of the type 1 interferon - major histocompatibility complex class I in skeletal muscle: Counter screen cell viability and HiBit confirmation (AID 1347412); conditions: iHSKM muscle cells + IFN-b, HiBiT or CellTiter-Glo, 24 h; for activity change, negative = inhibition: at 45.9 µM (top of the series); further: potency means the concentration at half of the fitted maximal effect; on activity change, negative = inhibition: on the % scale 0 is the no-effect control and ±100 the full control effect; on all read-outs here: nearly all actives have a fitted effect of over 60% in size
# How it was run: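 HLA-B*08:01–HiBiT knock-in immortalized human myoblasts (C25cl48) stimulated with 4.0 ng/ml human IFN-beta and dosed with compound in a 12-point 1:3 titration (top final 46 uM). After 24 hrs at 37 C, HiBiT lytic luminescence or CellTiter Glo ATP read out.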
# [8] = qHTS Assay for Lipid Storage Modulators (AID 1519; calls by dose curve; on activity change, negative = inhibition: on the % scale 0 is the no-effect control and ±100 the full control effect); conditions: Drosophila S3 cells, BODIPY lipid droplet/cell ratio, laser cytometry, cells loaded with oleic acid
# How it was run: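 Cells seeded at 5,000 per well were treated with compounds over a concentration series and loaded with oleic acid (400 uM, as added). Lipid droplet fluorescence (488 nm excitation, 500-530 nm channel) was read by laser-scanning cytometry and normalized to 20 uM Triacsin C.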
# [9] = measured here: PEO1 parental Z-AUC
compound,measurement,setting,value
C=CC(=O)Nc1cc(N2CCN(CC)CC2)ccc1Nc1cc(N(C)C(=O)Nc2c(Cl)c(OC)cc(OC)c2Cl)ncn1,Potency,[1],inactive
same,Potency,[2],inactive
same,Potency,[3],inactive
same,Z-AUC,[4],1.02 (inactive)
same,Z-AUC,[4]; [9],0.686
same,Z-AUC,[4]; measured here: PEO4 Z-AUC,0.736
COc1cc(=C2C=c3ccccc3=N2)[nH]/c1=C/c1[nH]c(C)cc1C,Potency,[5],inactive
same,Potency,[6],inactive
same,Potency,[2],inactive
same,Z-AUC,[4],0.716 (inactive)
same,Z-AUC,[4]; [9],0.368
same,Z-AUC,[4]; measured here: PEO4 Z-AUC,1.02
same,"activity change, negative = inhibition",[7]; HiBiT,-23.6% (inactive)
same,Potency,[7]; Viability,1.25 µM (active)
O=C(CCc1ccc(O)cc1)c1c(O)cc(O)cc1O[C@@H]1O[C@H](CO)[C@@H](O)[C@H](O)[C@H]1O,"activity change, negative = inhibition",[8]; at 57.5 µM (top of the series),9.34% (inactive)
same,max response,[8]; measured here: cell count channel max response,19.8%
same,max response,[8]; measured here: lipid channel max response,29.9%
same,Potency,[5],inactive
same,Potency,[2],inactive
same,Potency,[3],inactive
same,Z-AUC,[4],0.341 (inactive)
same,Z-AUC,[4]; [9],0.557
same,Z-AUC,[4]; measured here: PEO4 Z-AUC,0.754
same,"activity change, negative = inhibition",[7]; HiBiT,6.74% (inactive)
same,"activity change, negative = inhibition",[7]; Viability,1.25% (inactive)
CC#CC(=O)N1CC[C@@H](n2c(=O)n(-c3ccc(Oc4ccccc4)cc3)c3c(N)ncnc32)C1,Potency,[5],6.61 µM (active)
same,Potency,[6],16.6 µM (active)
same,Potency,[2],inactive
same,Potency,[3],inactive
same,Z-AUC,[4],1.04 (inactive)
same,Z-AUC,[4]; [9],0.828
same,Z-AUC,[4]; measured here: PEO4 Z-AUC,1.1
same,"activity change, negative = inhibition",[7]; HiBiT,-23.5% (inactive)
same,"activity change, negative = inhibition",[7]; Viability,-0.0272% (inactive)
CCC(=C/[C@H](C)C/C=C/C(C)=C/[C@@H](C)C(=O)[C@@H](C)[C@H](O)[C@@H](C)C/C(C)=C/C(=O)O)/C=C/[C@@H]1OC(=O)C=C[C@@H]1C,Potency,[5],0.0042 µM (active)
same,Potency,[6],0.0042 µM (active)
same,Potency,[2],inactive
same,Potency,[3],10.1 µM (active)
same,Potency,[4],6.92 µM (active)
same,Z-AUC,[4]; [9],-4.05
same,Z-AUC,[4]; measured here: PEO4 Z-AUC,-3.51
same,Potency,[7]; HiBiT,0.0031 µM (active)
same,"activity change, negative = inhibition",[7]; Viability,-3.47% (inactive)
CN1C(=O)N(c2cc(Cl)cc(Cl)c2)C(=O)[C@]12CN(Cc1cc(C(=O)O)cs1)C[C@H]2c1ccc(C#N)cc1,Potency,[1],inactive
same,Potency,[2],inactive
same,Z-AUC,[4],0.948 (inactive)
same,Z-AUC,[4]; [9],1.08
same,Z-AUC,[4]; measured here: PEO4 Z-AUC,0.897
C/C=C(/C)C(=O)O[C@H]1C(C)=CC23C(=O)C(C=C(CO)[C@@H](O)[C@]12O)[C@H]1[C@@H](C[C@H]3C)C1(C)C (some centres not stated),Potency,[1],inactive
same,Potency,[3],inactive
same,Z-AUC,[4],-0.0624 (inactive)
same,Z-AUC,[4]; [9],-0.301
same,Z-AUC,[4]; measured here: PEO4 Z-AUC,-0.581
C/C=C1\NC(=O)[C@H]2CSSCCC=C[C@H](CC(=O)N[C@H](C(C)C)C(=O)N2)OC(=O)[C@H](C(C)C)NC1=O,Potency,[7]; HiBiT,0.0004 µM (active)
same,"activity change, negative = inhibition",[7]; Viability,-27.6% (inactive)
C[C@@H]1Cc2c([nH]c3ccccc23)[C@@H](c2c(F)cc(/C=C/C(=O)O)cc2F)N1CC(C)(C)F,Potency,[1],inactive
same,Potency,[2],inactive
same,Z-AUC,[4],-0.309 (inactive)
same,Z-AUC,[4]; [9],-0.682
same,Z-AUC,[4]; measured here: PEO4 Z-AUC,-0.807
COc1cc2c(NC3CCN(C4CCCCC4)CC3)nc(N3CCCN(C(C)C)CC3)nc2cc1OCCCN1CCCCC1,Potency,[5],4.68 µM (active)
same,Potency,[6],5.25 µM (active)
same,Z-AUC,[4],1.47 (inactive)
same,Z-AUC,[4]; [9],1.1
same,Z-AUC,[4]; measured here: PEO4 Z-AUC,0.674
same,Potency,[7]; HiBiT,17.6 µM (active)
same,Potency,[7]; Viability,24.9 µM (active)
